# Measurements reported in PubChem BioAssay (NCATS).
# Results filed as inconclusive are left out. Where a call stands in place of a potency, no number is given. Calls of active or inactive are those of the source. Unless noted, the call rests on the fitted dose curve; in most records, active means well fitted curve in the direction sought with a large enough effect; inconclusive means small, poorly fitted or top-dose-only effect, or another doubt; inactive means no such curve, though single readings can be large; an effect the other way counts as inactive or inconclusive.
# Tests used:
# [1] = target: Endonuclease 4 (Escherichia coli (strain K12)) (UniProt P0A6C1); assay: Counterscreen for APE1 Inhibitors: qHTS Validation Assay for Inhibitors of Endonuclease IV (AID 1708); further: potency means the concentration at half of the fitted maximal effect; details: E. coli endonuclease IV, DNA cleavage fluorescence
# Method in brief: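 2 nM enzyme was preincubated with compounds for 15 min at room temperature in 50 mM Tris-HCl pH 7.5, 50 mM NaCl, 2 mM MgCl2, 1 mM DTT, 0.01% Tween-20. 50 nM THF-abasic TAMRA/BHQ-2 duplex substrate started the reaction.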
# [2] = qHTS for differential inhibitors of proliferation of Plasmodium falciparum line 7G8 (AID 1815); details: Plasmodium falciparum 7G8 proliferation inhibition; series mostly up to 28.7 µM;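 further: parasite growth measured after three days of incubation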
# [3] = qHTS for differential inhibitors of proliferation of Plasmodium falciparum line GB4 (AID 1816); details: series mostly up to 28.7 µM;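 further: parasite growth measured after 72 h incubation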
# [4] = qHTS for differential inhibitors of proliferation of Plasmodium falciparum line 3D7 (AID 1876); further: potency means the concentration at half of the fitted maximal effect; details: P. falciparum 3D7 proliferation inhibition; series mostly up to 28.7 µM
# [5] = qHTS for differential inhibitors of proliferation of Plasmodium falciparum line D10 (AID 1877); details: series mostly up to 28.7 µM;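 further: parasites grown with compound for 72 h before DNA staining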
# [6] = qHTS for differential inhibitors of proliferation of Plasmodium falciparum line Dd2 (AID 1882); details: series mostly up to 28.7 µM;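 further: compound exposure of 72 h on infected erythrocytes; nearly all actives have a fitted effect of over 65% in size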
# Method in brief: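 SYBR Green I DNA fluorescence read-out, ex 485/em 535 nm. Signals were normalized to 0.29 uM artemisinin and DMSO wells, then corrected using vehicle-only plates flanking each stack. Parasite growth ran 72 h in erythrocytes before lysis.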
# [7] = qHTS for differential inhibitors of proliferation of Plasmodium falciparum line HB3 (AID 1886); details: Potency: Plasmodium falciparum HB3 proliferation inhibition; series mostly up to 28.7 µM;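 further: parasites grown with compound for 72 h before SYBR Green readout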; further: potency means the concentration at half of the fitted maximal effect
# [8] = qHTS Assay for Modulators of Human Peripheral Myelin Protein 22 (PMP22) Expression/Activity (AID 1967; active means well fitted curve in the direction sought with a large enough effect in the signal ratio; the % refers to the signal ratio); details: Cell-based PMP22 reporter, dual-color luciferase ratio, 0% = compound-free control cells, mouse Pmp22 promoter in mouse Schwann cells; series mostly up to 115 µM
# Method in brief: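 Mouse MSC80 Schwann cells carrying Pmp22 promoter–green click beetle luciferase plus EF-alpha–red luciferase control, dosed 24 h at 37 °C. Dual-filter luminescence, overlap-corrected; %Activity from green/red ratio normalised to untreated cells, concentration-response curves fitted.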
# [9] = qHTS for differential inhibitors of proliferation of Plasmodium falciparum line W2 (AID 1883); details: Plasmodium falciparum W2 proliferation inhibition;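 further: potency means the concentration at half of the fitted maximal effect; parasites grown with compound for 72 h before lysis and staining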
# [10] = target: Lysosomal alpha-glucosidase (Homo sapiens) (UniProt P10253); assay: Confirmation of Inhibitors and Activators of Purified Human alpha-Glucosidase (AID 2115; active means well fitted curve in either direction with a large enough effect); details: purified human GAA enzyme activity; series mostly up to 76.2 µM
# Method in brief: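 Purified human enzyme (4 nM) with 4-methylumbelliferyl-alpha-D-glucopyranoside (400 uM), compounds up to 77 uM, in citrate/phosphate buffer pH 5.0 with 0.005% Tween-20. After 20 min at RT, stopped at pH 10; fluorescence ex 365/em 440 nm; AC50 from Hill fits.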
structure (smiles),measurement,setting,value
CC(=O)OCC1=C(C(=O)O)N2C(=O)[C@@H](NC(=O)CSc3ccncc3)[C@H]2SC1,Potency,[1],15.8 µM (active)
same,outcome,[2],inactive
same,outcome,[3],inactive
same,Potency,[4],inactive
same,outcome,[5],inactive
same,outcome,[6],inactive
same,Potency,[7],inactive
same,outcome,[8],inactive
NC(N)=NCc1cccc(I)c1,outcome,[2],inactive
same,Potency,[4],8.91 µM (active)
same,outcome,[6],inactive
same,Potency,[9],10 µM (active)
same,Potency,[7],6.31 µM (active)
CCCCN1C[C@H](O)[C@@H](O)[C@H](O)[C@H]1CO,outcome,[10],inactive
